Bioassay records deposited in PubChem by National Center for Advancing Translational Sciences (NCATS).
Rows were chosen to be rich in hits. Some 9.3% of all compounds tested hit in one or more screens of this group.
Sm TGR block: inhibitors of Schistosoma mansoni thioredoxin glutathione reductase; Q962Y6; purified TGR, DTNB reduction, TNB absorbance 405 nm; Potency, µM (top dose mostly 114 µM), hits mostly inhibitors; 360,000 compounds, 3% hits; AID 485364; further: nearly all actives have a fitted effect of over 60% in size
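First, TGR (20 nM dispensed) and NADPH were mixed with compound. Second, a 15 min room-temperature incubation followed. Third, further NADPH and then DTNB were added to start the reaction. Finally, TNB absorbance was monitored kinetically.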
HCMV antiviral: blocks human cytomegalovirus replication; 410,000 compounds, 4.5% hits; activity change, negative = inhibition, % at 57.5 µM; HFF cells, HCMV-luciferase reporter, 72 h; active compounds read low; in the data active means activity change below about -60%; inconclusive means no clear call, values can overlap the other calls; inactive means above about -39%
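Cell-based, HFFs, 1000 cells/well, 16 h 37C; cpds in DMSO + HCMV-luc, MOI 1 PFU/cell; 72 h 37C; OneGlo luminescence after 5 min RT; norm. to buffer vs Salinomycin 10uM.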
HCV inh: HCV inhibition | Potency, µM (doses to about 41.8 µM), hits mostly inhibitors | AID 651820 | Huh7.5.1 HCVcc-Cre infection, luciferase reporter, 44 h | 340,000 compounds, 3.4% hits
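Infectious HCVcc-Cre (~0.5 moi) was added to cells just after compound, with cells seeded 4 h earlier at 1,000 per well. Luciferase activity after 44 h culture reported infection; substrate was incubated 15 min at room temperature before reading.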
Vaccinia mCherry: vaccinia inhibition (mCherry reporter); Vaccinia virus mCherry reporter infection, fluorescence; Potency, µM (highest dose often 36.5 µM), hits mostly inhibitors; 310,000 compounds, 0.63% hits; calls by dose curve; tested in A549 cells; further: nearly all actives have a fitted effect of over 35% in size
FMDV antiviral: foot and mouth disease virus antiviral activity | FMDV antiviral cell-based qHTS | 410,000 compounds, 1.2% hits | Potency, µM (titrated, usually from 57.9 µM), actives largely listed as inhibitors; calls by dose curve; tested in HEK293T cells; further: read-out not given here; nearly all actives have a fitted effect of over 45% in size
VACV Venus inh: vaccinia inhibition (Venus reporter); Vaccinia virus Venus reporter expression, fluorescence; Potency, µM (highest dose often 36.5 µM), actives largely listed as inhibitors; 330,000 compounds, 0.46% hits; AID 720580; calls by dose curve; tested in A549 cells; further: nearly all actives have a fitted effect of over 30% in size
Hits are given with their value; 0 = inactive; ? = inconclusive; - = no result shown; [ ] = remark or other dose. Unless noted, the call rests on the fitted dose curve; in most records, active means well fitted curve in the direction sought with a large enough effect; inconclusive means small, poorly fitted or top-dose-only effect, or another doubt; inactive means no such curve, though single readings can be large; an effect the other way counts as inactive or inconclusive.

SMILES | Sm TGR block | HCMV antiviral | HCV inh | Vaccinia mCherry | FMDV antiviral | VACV Venus inh
O=C(CSc1nc2ccccc2c(=O)n1CC1CCCO1)Nc1ccccc1Cl (stereo not given) | 0 | 0 | 0 | 0 | 0 | 0
CCN(C(=O)COC(=O)CNC(=O)c1ccccc1C)C1=CCCCC1 | 0 | 0 | 0 | - | 0 | -
CCNC(=S)Nc1ccc(Cl)cc1Cl | 44.7µM | -64.9 | 0 | 0 | 0 | 0
Cc1ccc2sc(C)[n+](CCO)c2c1 | 25µM | 0 | 0 | 0 | 0 | 0
COc1c2occc2cc2ccc(=O)oc12 | 0 | 0 | 0 | 0 | 0 | 0
COc1cc(OC)cc(-c2sc3ccc(OC)cc3c2-c2ccc(OCCN3CCOCC3)cc2)c1 | - | - | ? | 0 | 0 | ?
CC1(C)CC(NC(=O)c2ccccn2)CC(C)(C)N1O | 0 | ? | 0 | - | 0 | -
CCCN(C(=O)CCl)C1=CCCCC1 | 11µM | -100 | 13µM | 0 | ? | 0
COc1ccccc1C(=O)Nc1ccc(C(=O)OCc2cc(=O)n3nc(C)sc3n2)cc1 | 0 | 0 | - | ? | 16µM | ?
COc1cc(CNCc2ccccc2Cl)ccc1OCC(=O)NC1CCCCC1 | 0 | 0 | ? | - | 0 | -
